# Results published in PubChem BioAssay AID2283179 (EPA ToxCast).
# Results filed as inconclusive are left out. The source made the active and inactive calls. How the source made its calls: active means hit-call score of the fitted dose curve at least 0.9, where 1 is the maximum; inconclusive means response in the unintended direction; inactive means score below 0.9.
# Biological target: human Microtubule Affinity Regulating Kinase 1 (MARK1), MARK1 (gene 4139) (UniProt Q9P0L2)
# Experiment: NVS_ENZ_hMARK1: NovaScreen (NVS) Enzymatic Assay for human Microtubule Affinity Regulating Kinase 1 (MARK1)
# Description: NVS_ENZ_hMARK1 is a biochemical, single-readout assay that uses extracted gene-proteins in a cell-free assay. Measurements were taken 1 hour after chemical dosing in a 384-well plate.NVS_ENZ_hMARK1 is one of one assay component(s) measured or calculated from the NVS_ENZ_hMARK1 assay. It is designed to make measurements of enzyme activity, a form of enzyme reporter, as detected with fluorescence intensity signals by Fluorescence and electrophoretic mobility shift technology.Data from the assay component NVS_ENZ_hMARK1 was analyzed into 1 assay endpoint. This assay endpoint, NVS_ENZ_hMARK1, was analyzed in the positive analysis fitting direction relative to DMSO as the negative control and baseline of activity. Using a type of enzyme reporter, loss-of-signal activity can be used to understand changes in the enzymatic activity as they relate to the gene MARK1. Furthermore, this assay endpoint can be referred to as a primary readout, because this assay has produced multiple assay endpoints where this one serves a enzymatic activity function. To generalize the intended target to other relatable targets, this assay endpoint is annotated to the kinase intended target family, where the subfamily is serine/threonine kinase.
# Binding assays used specific radioligands (tritiated, iodinated) with non-radioactive competitive displacement ligands in agonist or antagonist protocols (as indicated) and various reference compounds and inhibitors to titrate specific binding to receptors and transporters. Most enzyme assays (CYPs, kinases, phosphatases, proteases, HDACs) used recombinant protein and specific substrates (fluorescence mostly, some colorimetric and radioactive) and inhibitors, followed by a biochemical separation of substrate and product. All assays for the biochemical HTS were initially run in duplicate at a single concentration (10 uM for CYP450 assays and 25 uM for all others). Assay-chemical combinations meeting a pre-defined threshold (e.g., 30% inhibition and other criteria defined below) were then run in singleton concentration-response format with maximum concentration of 20 uM for CYPs and 50 uM for all others. Each assay was run with positive and negative controls, and concurrent controls on every plate. The follow-up (secondary) screen tested active chemical-pairs in concentration series, as well as a few additional assays not tested in the primary screen, some selected negative inactives, and several cases re-run in the concentration series for confirmatory purposes.
# Sequence of human Microtubule Affinity Regulating Kinase 1 (MARK1), MARK1 (gene 4139) (Q9P0L2 whole entry, looked up): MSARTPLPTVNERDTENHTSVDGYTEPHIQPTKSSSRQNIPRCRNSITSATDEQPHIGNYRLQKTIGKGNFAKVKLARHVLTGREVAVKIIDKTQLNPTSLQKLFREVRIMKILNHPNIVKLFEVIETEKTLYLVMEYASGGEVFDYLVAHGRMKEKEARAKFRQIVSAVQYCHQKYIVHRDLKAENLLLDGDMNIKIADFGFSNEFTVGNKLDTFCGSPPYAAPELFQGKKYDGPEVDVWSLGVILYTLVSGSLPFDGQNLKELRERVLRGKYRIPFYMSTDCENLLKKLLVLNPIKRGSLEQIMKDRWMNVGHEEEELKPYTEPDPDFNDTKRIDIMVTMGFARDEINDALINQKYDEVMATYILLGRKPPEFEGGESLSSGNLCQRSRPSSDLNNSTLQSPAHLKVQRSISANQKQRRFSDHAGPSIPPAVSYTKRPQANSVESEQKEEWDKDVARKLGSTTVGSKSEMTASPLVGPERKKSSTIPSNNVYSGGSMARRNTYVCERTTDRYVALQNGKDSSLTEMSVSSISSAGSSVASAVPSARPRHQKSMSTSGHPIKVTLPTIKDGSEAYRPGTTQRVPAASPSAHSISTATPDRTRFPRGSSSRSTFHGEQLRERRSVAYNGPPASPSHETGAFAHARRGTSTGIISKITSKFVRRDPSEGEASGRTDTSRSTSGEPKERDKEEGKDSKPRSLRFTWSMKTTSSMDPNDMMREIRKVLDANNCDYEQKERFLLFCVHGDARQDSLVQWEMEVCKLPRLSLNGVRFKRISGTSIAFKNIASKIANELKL
SMILES,AC50,outcome
O=C(O)C1(C(=O)Nc2ccc(Cl)cc2Cl)CC1,7850 nM (active),
S=C(S)NCCNC(=S)S.[Mn+2].[S-]C([S-])=NCCN=C([S-])[S-].[Zn+2],1380 nM (active),
S=C([S-])NCCNC(=S)[S-].[Mn+2],406 nM (active),
O=C(Nc1ccc([N+](=O)[O-])cc1Cl)c1cc(Cl)ccc1O,,inactive
